Where “and” joins values, the source holds several entries; their conditions need not be identical. Equal entries are not always repeated. Records with an inconclusive call do not appear. Values without a mark were called inactive. Calls of active or inactive are those of the source. Calls follow the shape of the dose curve; as a rule, active = well fitted curve in the direction sought with a large enough effect; inconclusive = small, poorly fitted or top-dose-only effect, or another doubt; inactive = no such curve, though single readings can be large; an effect the other way counts as inactive or inconclusive.
What was measured:
[1] = molecular target: Cellular tumor antigen p53 (Homo sapiens) (UniProt P04637); assay: Primary qHTS for small molecule compounds that upregulate eGFP-tagged delta133p53alpha (in N-terminal) cells. (AID 2060322); conditions: NCI-H358 eGFP-delta133p53alpha fluorescence, 24 h; activation: active compounds read high; also: nearly all actives have a fitted effect of over 75% in size; also: potency is read from the fitted curve at half-maximal effect;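 as to activation: cells pre-induced with doxycycline then dosed without doxycycline; series mostly up to about 56 µM; 0% = DMSO vehicle and 100% = reference activator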
In short: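 NCI-H358 cells pre-induced 24 h with 10 ng/ml doxycycline for eGFP-delta133p53alpha, plated dox-free and exposed 24 h at 37C to titrated compounds. Fixed, Hoechst-stained; gated GFP peak intensity by laser scanning cytometry, normalized to DMSO (0%) and 57.5 uM 5-azacytidine (100%).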

[2] = molecular target: Aldehyde dehydrogenase, mitochondrial (Homo sapiens) (UniProt P05091); assay: qHTS for Inhibitors of the Aldehyde Dehydrogenase Family (ALDH2) Primary screen (AID 2061308);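 also: plate controls were vehicle for no effect and reference inhibitor for full effect; nearly all actives have a fitted effect of over 55% in size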
[3] = molecular target: Retinaldehyde dehydrogenase 3 (Homo sapiens) (UniProt P47895); assay: qHTS for Inhibitors of the Aldehyde Dehydrogenase Family (ALDH1A3) Primary screen (AID 2061315);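 also: plate controls were DMSO vehicle for no effect and reference inhibitor for full effect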
[4] = BET inhibitor-based combinations targeting novel dependencies in MECOM-rearranged (r) AML: SET-2 cell line (AID 2202231); conditions: SET-2 AML cells viability, CellTiter-Glo luminescence, 48 h; viability: active compounds read low, concentration not given here; also: nearly all actives have a fitted effect of over 35% in size; also: potency is read from the fitted curve at half-maximal effect;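 as to viability: plate controls were DMSO treated cells for no effect and wells without cells for full effect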
In short: (§1)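 A 48 hr incubation preceded viability reading by CellTiter-Glo, with 15 min room-temperature development. Dose series had 11 points; normalization used DMSO and empty wells; AUC was computed and mean-centered per line as Z-AUC.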

[5] = BET inhibitor-based combinations targeting novel dependencies in MECOM-rearranged (r) AML: OCI-AML3 cell line (AID 2202232); conditions: Potency: OCI-AML3 viability; also: nearly all actives have a fitted effect of over 35% in size; also: potency is read from the fitted curve at half-maximal effect;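 as to viability (% of control): series mostly up to about 46 µM; plate controls were DMSO vehicle wells for no effect and wells without cells for full effect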
In short: as §1

[6] = BET inhibitor-based combinations targeting novel dependencies in MECOM-rearranged (r) AML: MV-4-11 cell line (AID 2202233); also: nearly all actives have a fitted effect of over 45% in size; also: potency is read from the fitted curve at half-maximal effect
In short: (§2)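 Each compound is tested in an 11-point concentration series against 500 seeded cells/well for 48 hr. The luminescent viability signal is normalized to DMSO and blank wells, then reduced to AUC and a cell-line-centred Z-AUC.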

[7] = BET inhibitor-based combinations targeting novel dependencies in MECOM-rearranged (r) AML: HNT-34 cell line (AID 2202234); also: nearly all actives have a fitted effect of over 35% in size; also: potency is read from the fitted curve at half-maximal effect;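 as to viability (% of control): plate controls were vehicle wells for no effect and cell-free wells for full effect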
In short: as §2

[8] = BET inhibitor-based combinations targeting novel dependencies in MECOM-rearranged (r) AML: AML-194 cell line (AID 2202237; also: nearly all actives have a fitted effect of over 40% in size; also: potency is read from the fitted curve at half-maximal effect;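 as to viability (% of control): plate controls were vehicle wells for no effect and wells without cells for full effect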)
In short: as §1

[9] = BET inhibitor-based combinations targeting novel dependencies in MECOM-rearranged (r) AML: UCSD-AML1 cell line (AID 2202235); also: nearly all actives have a fitted effect of over 40% in size; also: potency is read from the fitted curve at half-maximal effect;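 as to viability (% of control): series mostly up to about 46 µM; plate controls were DMSO vehicle wells for no effect and blank wells for full effect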
In short: as §2

[10] = BET inhibitor-based combinations targeting novel dependencies in MECOM-rearranged (r) AML: AML-191 cell line (AID 2202236; also: nearly all actives have a fitted effect of over 35% in size; also: potency is read from the fitted curve at half-maximal effect;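 as to viability (% of control): plate controls were vehicle wells for no effect and wells without cells for full effect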)
In short: as §1

Chain of Cellular tumor antigen p53 (Homo sapiens) (P04637 whole entry, looked up): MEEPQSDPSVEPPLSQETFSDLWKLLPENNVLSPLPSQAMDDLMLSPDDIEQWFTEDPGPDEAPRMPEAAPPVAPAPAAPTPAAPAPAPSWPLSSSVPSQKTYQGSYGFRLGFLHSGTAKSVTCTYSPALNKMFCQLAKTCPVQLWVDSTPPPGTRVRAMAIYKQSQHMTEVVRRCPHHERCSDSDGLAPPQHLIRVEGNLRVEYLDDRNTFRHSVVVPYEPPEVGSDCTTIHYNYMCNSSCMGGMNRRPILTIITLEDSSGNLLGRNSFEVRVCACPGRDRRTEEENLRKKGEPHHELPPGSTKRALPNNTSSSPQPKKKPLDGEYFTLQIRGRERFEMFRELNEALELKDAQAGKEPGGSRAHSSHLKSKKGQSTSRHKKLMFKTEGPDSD

CC1CCC(n2c3cnccc3c3cnc(Nc4ccc5c(n4)CCN(C(=O)CO)C5)nc32)CC1 (stereo not given)
Potency [1]: 23.9 µM (active) | Potency [2]: inactive | Potency [3]: inactive | viability [4]: 105% | viability (% of control) [5]: 86.5% [at 8.46 µM] | Potency [6]: 0.152 µM (active) | viability (% of control) [7]: 92.3% [at 8.46 µM] | Potency [8]: 1.21 µM (active)

NC(=O)c1ccccc1Nc1ccnc(Nc2cccc(O)c2)n1
Potency [1]: 30.1 µM (active) | Potency [2]: inactive | Potency [3]: inactive | Potency [4]: 5.9 µM (active) | Potency [5]: 18.6 µM (active) | Potency [6]: 0.662 µM (active) | Potency [9]: 1.66 µM (active) | Potency [10]: 5.25 µM (active)

CNC1CCC(N(Cc2cccc(-c3ccncc3)c2)C(=O)c2sc3ccccc3c2Cl)CC1 (stereo not given)
Potency [1]: 24.3 µM (active) and 30.1 µM (active) | Potency [2]: inactive | Potency [3]: inactive | Potency [4]: 26.3 µM (active) | Potency [5]: 18.6 µM (active) | Potency [6]: 16.6 µM (active) | Potency [7]: 26.3 µM (active) | Potency [10]: 20.9 µM (active) | Potency [8]: 23.5 µM (active)

CCc1cc(C(N)=O)ccc1-n1nc(C(C)C)c2c(-n3cnc(-c4cnn(C)c4)c3)ccnc21
activation [1]: 4.33% | Potency [2]: inactive | Potency [3]: inactive | Potency [4]: 2.95 µM (active) | Potency [5]: 1.86 µM (active) | Potency [6]: 0.662 µM (active) | Potency [7]: 1.32 µM (active) | Potency [9]: 1.86 µM (active) | Potency [10]: 1.66 µM (active) | Potency [8]: 1.48 µM (active)

Nc1ccn(C2CO[C@H](CO)O2)c(=O)n1 (stereo not given in full)
activation [1]: -4.75% | Potency [2]: inactive | Potency [3]: inactive | viability [4]: 113% | Potency [5]: inactive | Potency [6]: inactive | Potency [7]: inactive | Potency [9]: inactive | Potency [10]: inactive | Potency [8]: inactive

Source: PubChem BioAssay (NCATS)
